Experimental findings from PubChem BioAssay (Tox21) are described below.

Assay [1] in a line: qHTS assay for small molecule agonists of the p53 signaling pathway (AID 651631; calls by dose curve; also: nearly all actives have a fitted effect of over 15% in size). The method in brief: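 Beta-lactamase reporter activity under p53 response elements was quantified in HCT-116 cells by FRET fluorescence, following 16 h incubation with test compounds at 37 °C and 2 h substrate development at room temperature.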
For orientation: Quantitative high-throughput screening tests each substance at several concentrations.

Assay [2] is described as follows: qHTS assay for small molecules that induce genotoxicity in human embryonic kidney cells expressing luciferase-tagged ATAD5 (AID 651632). Also: nearly all actives have a fitted effect of over 15% in size. The essentials: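 Concentration-response screen for ATAD5 upregulation in HEK293T luciferase reporter cells; 16 hr treatment at 37C, then luminescence after 30 min with Amplite at room temperature.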
Assay [3] is described as follows: qHTS assay for small molecule agonists of the p53 signaling pathway - cell viability (AID 651633; calls by dose curve;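 also: p53RE-bla HCT reporter cells with a stable beta-lactamase p53 reporter; series mostly up to about 83 µM; nearly all actives have a fitted effect of over 30% in size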). The essentials: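 p53RE-bla cells, seeded at 4,000 per well and rested 5 h at 37 C/5% CO2, received compounds in DMSO for 16 h at 37 C. CellTiter-Glo was then added, and luminescence was read after 30 min at room temperature to gauge cytotoxicity.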
A short description of assay [4]: qHTS assay for small molecules that induce genotoxicity in human embryonic kidney cells expressing luciferase-tagged ATAD5 - cell viability (AID 651634; calls by dose curve; also: nearly all actives have a fitted effect of over 25% in size; also: potency is read from the fitted curve at half-maximal effect). The method in brief: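 15.5 hr compound or vehicle exposure of HEK293T cells expressing luciferase-tagged ATAD5 at 37C; live-cell protease activity is read by fluorescence after 30 min of CellTiter-Fluor.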
A short description of assay [5]: qHTS assay for small molecule disruptors of the mitochondrial membrane potential - cell viability (AID 720634; calls by dose curve;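 also: human HepG2 liver cancer cells; series mostly up to about 83 µM; nearly all actives have a fitted effect of over 20% in size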). The method in brief:
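In this qHTS format, HepG2 cells plated overnight were pinned with compound, incubated 1 hr, and assayed for ATP luminescence with CellTiter-Glo after m-MPI dye addition.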

Assay [6] can be described thus: qHTS assay for small molecule disruptors of the mitochondrial membrane potential (AID 720635). Also: potency is read from the fitted curve at half-maximal effect. The essentials:
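HepG2 cells (2,000/well) attached overnight at 37C, then took compound for 1 hr at 37C, 5% CO2. Mito-MPS dye was added for 30 min; fluorescence was read at 490/535 nm (monomers) and 540/590 nm (aggregates).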

Assay [7] is described as follows: qHTS assay to test for compound auto fluorescence at 590 nm (red) in HepG2 cells (AID 720674). The method in brief: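 Compound auto-fluorescence is scored relative to Rose Bengal sodium, measured at 540/590 nm in live HepG2 cultures after 1 hr compound contact (37 C, 5% CO2).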
Assay [8] in a line: qHTS assay to test for compound auto fluorescence at 535 nm (green) in HepG2 cells (AID 720675).
Assay [9] in a line: qHTS assay to test for compound auto fluorescence at 590 nm (red) in HEK293 cells (AID 720679). The method in brief: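 Red channel, Ex/Em 540/590nm; signal expressed as equivalency to Rose Bengal sodium. HEK293, 2,000 cells/well, 10% dialyzed FBS; 23 nL compound pinned after 4-5 hr attachment; overnight 37C/5% CO2 before reading.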
Assay [10] can be described thus: qHTS assay to test for compound auto fluorescence at 460 nm (blue) in HEK293 cells (AID 720678). The essentials:
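Blue read-out at excitation 405 nm and emission 460 nm follows overnight compound exposure of HEK293 cells at 37C in 5% CO2. Activity is given as auto fluorescence equivalency to triamterene.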

Values without a mark were called inactive. Results filed as inconclusive are left out. Calls of active or inactive are those of the source. Unless noted, calls follow the shape of the dose curve; as a rule, active = well fitted curve in the direction sought with a large enough effect in the repeat runs; inconclusive = weak or mixed curves; inactive = no such curve, though single readings can be large; an effect the other way counts as inactive or inconclusive.
% is scaled to controls: 0 for no effect and ±100 for the full control effect.

Consider `CN=C(NC#N)Nc1ccc(C2=NNC(=O)CC2C)cc1` (stereo not given), for which the molecule was classed as inactive in assay [1], in assay [3], in assay [5], in assay [7], in assay [8] and in assay [9]. In addition, the Potency entry in assay [2], in assay [4] and in assay [6] was “inactive” in each case.
As to `N[C@@H](CCC(=O)Nc1ccc([N+](=O)[O-])cc1)C(=O)O`, the molecule was called inactive in [1], in [3], in assay [5], in assay [7], in [8] and in assay [10]. Moreover, the result in assay [9] was inactive. The Potency result in assay [2] and in assay [4] was “inactive” in each case.
`C[C@H](N)[C@H](O)c1cccc(O)c1`: the result in [1], in [3] and in assay [5] was inactive. The Potency entry in assay [2] and in [4] was “inactive” throughout. Further, the fluorescence, relative to Rose Bengal in [7] was 0.285% [at 18.6 µM]. Besides, the fluorescence, % of fluorescein control in assay [8] is 0.0051% [at 18.6 µM]. The fluorescence, % of triamterene in assay [10] is 2.14% [at 18.6 µM]. Besides, the fluorescence, % of fluorescent control in assay [9] was -0.0013% [at 18.6 µM].
Turning to `COC(=O)C1CC(=O)C(C(=O)OC)CC1=O` (stereo not given), the activation in assay [1] was -2.34% [at 8.3 µM]; in [2], 2.21% [at 8.08 µM]. Besides, the activity change, negative = cytotoxicity is 20.9% [at 8.08 µM] in assay [3] and 10.5% [at 8.08 µM] in [5]. The activity, negative = cytotoxicity in assay [4] was 31.1% [at 8.08 µM]. Further, the fluorescence, relative to Rose Bengal in assay [7] was 0.406% [at 3.72 µM]. The fluorescence, % of fluorescein control in [8] was 0.0015% [at 3.72 µM]. Besides, in [10], the fluorescence, % of triamterene was 1.94% [at 3.72 µM]. Besides, the fluorescence, % of fluorescent control in assay [9] was 0.169% [at 3.72 µM].
Turning to `CNC(=O)[C@H]1O[C@@H](n2cnc3c(NCc4cc(Cl)ccc4OCc4cc(C)no4)ncnc32)[C@H](O)[C@@H]1N`, the result in assay [1], in [3], in assay [5], in [7], in assay [8] and in assay [10] was inactive. In assay [9], the call was inactive. Further, the Potency entry in [2] and in assay [4] was “inactive” throughout.
As for `NS(=O)(=O)c1ccc(NC(=O)CCC(=O)O)cc1`, the molecule was called inactive in assay [1], in assay [3], in assay [5], in assay [7], in assay [8] and in assay [9]. For the same molecule, the Potency entry in [2], in assay [4] and in assay [6] was “inactive” throughout.
As for `CC1(C)S[C@@H]2[C@H](N=CN3CCCCCC3)C(=O)N2[C@H]1C(=O)O`, the molecule was classed as inactive in assay [1], in assay [3], in assay [5], in assay [7], in assay [8] and in assay [10]. Moreover, the molecule was called inactive in assay [9]. In addition, the Potency result in assay [2] and in assay [4] was “inactive” each time.
Regarding `Cc1cccc2nccnc12`, the molecule was called inactive in assay [1], in [3], in [5], in assay [7], in assay [8] and in assay [10]. Also, the outcome in assay [9] was inactive. For the same molecule, the Potency result in assay [2] and in assay [4] was “inactive” throughout.
As for `COCCOCCOCCOCCOCCO`, the molecule was called inactive in [1], in assay [3], in [5], in assay [7], in assay [8] and in [10]. Besides, the call in [9] was inactive. In addition, the Potency result in assay [2] and in [4] was “inactive” in each case.
Regarding `CCOCCOCCOCC`, the call in assay [1], in [3], in [5], in [7], in assay [8] and in assay [10] was inactive. Also, the outcome in assay [9] was inactive. In addition, the Potency entry in [2] and in assay [4] was “inactive” in each case.
Take `CCC(C)NC(N)=O` (stereo not given): the call in assay [1], in assay [3], in [5], in assay [7], in [8] and in assay [10] was inactive. In addition, the molecule was called inactive in assay [9]. Further, the Potency entry in [2] and in assay [4] was “inactive” throughout.
As to `CCCCNC1CC(C)(C)NC(C)(C)C1`, the result in assay [1], in [3], in assay [5], in assay [7], in assay [8] and in assay [10] was inactive. The molecule was called inactive in assay [9]. Further, the Potency result in [2] and in assay [4] was “inactive” throughout.
Regarding `O=C1c2ccccc2C(=O)N1CCl`, the molecule was called inactive in [1], in assay [3], in [5], in assay [7], in assay [8] and in [10]. Further, the molecule was classed as inactive in [9]. The Potency entry in assay [2] and in assay [4] was “inactive” throughout.
`CCO[Si](CCCS)(OCC)OCC`: the call in assay [1], in assay [3], in assay [5], in [7], in assay [8] and in assay [10] was inactive. The outcome in assay [9] was inactive. The Potency entry in assay [2] and in [4] was “inactive” each time.
Regarding `COCCOCCOCCOCCO`, the call in assay [1], in assay [3], in assay [5], in [7], in assay [8] and in assay [10] was inactive. In assay [9], the result was inactive. The Potency entry in assay [2] and in assay [4] was “inactive” in each case.
Take `C=C(C)C(=O)OCC(C)(C)COC(=O)C(=C)C`: the outcome in assay [1], in [3], in [5], in [7], in assay [8] and in [9] was inactive. Also, the Potency entry in [2] and in [4] was “inactive” each time.
In the case of `Cc1cccc(C)c1OCC(C)N` (stereo not given), the molecule was classed as inactive in assay [1], in assay [3], in assay [7], in assay [8], in assay [10] and in assay [9]. Further, the Potency result in [2] and in [4] was “inactive” throughout.
Consider `O=C(c1ccc(O)cc1)c1ccc(O)c(O)c1O`, for which the call in assay [1], in [3], in [5], in assay [7], in [8] and in assay [9] was inactive. In addition, in [2], the Potency result was “inactive”. For the same molecule, the Potency in [6] is 27.4 µM (active).
For the molecule `CO[C@@H]1[C@@H](OC(N)=O)[C@@H](O)[C@H](Oc2ccc3c(O)c(NC(=O)c4ccc(O)c(CC=C(C)C)c4)c(=O)oc3c2C)OC1(C)C`, the result in [1], in [3] and in [5] was inactive. The Potency entry in assay [2] and in assay [4] was “inactive” in each case. Moreover, the fluorescence, relative to Rose Bengal in assay [7] was -0.195% [at 18.6 µM]. Further, the fluorescence, % of fluorescein control in assay [8] was -0.0594% [at 18.6 µM]. In assay [9], the fluorescence, % of fluorescent control was 0.173% [at 18.6 µM].
For the molecule `COCCOC(=O)C1=C(C)NC(C)=C(C(=O)OC(C)C)C1c1cccc([N+](=O)[O-])c1` (stereo not given), the call in assay [1], in assay [3], in [5], in assay [7], in [8] and in assay [9] was inactive. The Potency entry in [2] and in [4] was “inactive” in each case.
As to `CCCCN`, the call in assay [1], in assay [3], in assay [5], in assay [7], in assay [8] and in [10] was inactive. Besides, in [9], the outcome was inactive. The Potency entry in assay [2] and in [4] was “inactive” in each case.
For the molecule `CCC(C=O)CC`, the molecule was classed as inactive in [1], in assay [3], in assay [5], in assay [7], in assay [8] and in [9]. Besides, the Potency result in [2] and in assay [4] was “inactive” in each case.
Regarding `CCCOC(=O)C(C)O` (stereo not given), the call in assay [1], in assay [3], in assay [5], in assay [7], in [8] and in assay [10] was inactive. The molecule was classed as inactive in assay [9]. Moreover, the Potency entry in assay [2] and in assay [4] was “inactive” in each case.
Take `CC(N)C(=O)OC(C)(C)Cc1ccc(Cl)cc1` (stereo not given): the molecule was classed as inactive in assay [1], in assay [3], in assay [5], in assay [7], in [8] and in [10]. In addition, the result in [9] was inactive. The Potency entry in [2] and in [4] was “inactive” in each case.
Turning to `NC(CO)C(=O)NNCc1ccc(O)c(O)c1O` (stereo not given), the molecule was called inactive in assay [1], in [3], in assay [5], in [7], in [8] and in assay [9]. Also, the Potency entry in [2] and in assay [4] was “inactive” throughout.
For `Nc1ccc([N+](=O)[O-])c(N)c1`, the result in assay [1], in assay [3], in assay [5], in assay [7], in [8] and in assay [10] was inactive. For the same molecule, the outcome in [9] was inactive. Further, the Potency result in assay [2] is “inactive”. Besides, the Potency in assay [4] is 47.3 µM (active).
Turning to `CCCCOCCOC(=O)COc1nc(Cl)c(Cl)cc1Cl`, the result in [1], in assay [3], in assay [5], in assay [7], in [8] and in assay [9] was inactive. The Potency entry in [2] and in assay [4] was “inactive” throughout.
